Test results as given in PubChem BioAssay (NCATS).
Where “and” joins values, the source holds several entries; their conditions need not be identical. Identical values can stand only once. Inconclusive results are not listed. A call without a number means that no potency is given here. Calls of active or inactive are those of the source. Unless noted, calls follow the shape of the dose curve; as a rule, active = well fitted curve in the direction sought with a large enough effect; inconclusive = small, poorly fitted or top-dose-only effect, or another doubt; inactive = no such curve, though single readings can be large; an effect the other way counts as inactive or inconclusive.

What was measured:
[1] = biological target: Cellular tumor antigen p53 (Homo sapiens) (UniProt P04637); experiment: Primary qHTS for small molecule compounds that upregulate eGFP-tagged delta133p53alpha (in N-terminal) cells. (AID 2060322); settings: NCI-H358 eGFP-delta133p53alpha fluorescence, 24 h; activation: hits give high values; also: nearly all actives have a fitted effect of over 75% in size; also: potency is read from the fitted curve at half-maximal effect
Sequence of Cellular tumor antigen p53 (Homo sapiens) (P04637 whole entry, looked up): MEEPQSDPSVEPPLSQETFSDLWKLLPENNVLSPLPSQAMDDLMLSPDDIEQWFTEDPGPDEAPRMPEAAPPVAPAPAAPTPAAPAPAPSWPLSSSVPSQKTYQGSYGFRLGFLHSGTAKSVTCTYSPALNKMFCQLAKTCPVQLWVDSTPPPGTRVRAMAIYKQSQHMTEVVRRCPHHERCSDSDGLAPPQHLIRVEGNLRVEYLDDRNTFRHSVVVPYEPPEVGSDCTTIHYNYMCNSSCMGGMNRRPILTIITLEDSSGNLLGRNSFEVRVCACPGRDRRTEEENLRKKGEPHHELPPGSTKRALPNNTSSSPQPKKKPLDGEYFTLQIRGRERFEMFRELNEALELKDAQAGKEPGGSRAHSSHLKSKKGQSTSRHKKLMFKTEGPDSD
Summary of the method: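 NCI-H358 cells pre-induced 24 h with 10 ng/ml doxycycline to express N-terminal eGFP-delta133p53alpha, then dosed 24 h at 37C without doxycycline; fixed, Hoechst-stained, GFP intensity by laser scanning cytometry, normalized to DMSO (0%) and 57.5 uM 5-azacytidine (100%).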

[2] = biological target: Aldehyde dehydrogenase, mitochondrial (Homo sapiens) (UniProt P05091); experiment: qHTS for Inhibitors of the Aldehyde Dehydrogenase Family (ALDH2) Validation screens (AID 2061302; active = well fitted inhibition curve with a large enough effect; title and protocol of this record describe different tests; also: potency is read from the fitted curve at half-maximal effect); settings: ALDH inhibition qHTS; series mostly up to 42.6 µM
[3] = biological target: Retinaldehyde dehydrogenase 3 (Homo sapiens) (UniProt P47895); experiment: qHTS for Inhibitors of the Aldehyde Dehydrogenase Family (ALDH1A3) Validation screen (AID 2061312); settings: ALDH1A3 enzyme inhibition qHTS validation, fluorescence; series mostly up to 42.4 µM; also: nearly all actives have a fitted effect of over 45% in size; also: potency is read from the fitted curve at half-maximal effect
[4] = biological target: Aldehyde dehydrogenase, mitochondrial (Homo sapiens) (UniProt P05091); experiment: qHTS for Inhibitors of the Aldehyde Dehydrogenase Family (ALDH2) Confirmatory screens (AID 2061303; active = well fitted inhibition curve with a large enough effect; title and protocol of this record describe different tests; also: nearly all actives have a fitted effect of over 45% in size); settings: ALDH inhibition qHTS; series mostly up to 45.4 µM
[5] = qHTS for Inhibitors of the Aldehyde Dehydrogenase Family (ALDH1A2, ALDH1A3, ALDH2, ALDH3A1) (AID 2061307); settings: ALDH inhibition qHTS; series mostly up to 50.3 µM; also: nearly all actives have a fitted effect of over 50% in size; as to potency: test system not described further here; potency is read from the fitted curve at half-maximal effect
[6] = biological target: Retinaldehyde dehydrogenase 3 (Homo sapiens) (UniProt P47895); experiment: qHTS for Inhibitors of the Aldehyde Dehydrogenase Family (ALDH1A3) Confirmatory screens (AID 2061311); settings: ALDH inhibition qHTS; series mostly up to 46 µM; also: nearly all actives have a fitted effect of over 60% in size; also: potency is read from the fitted curve at half-maximal effect
[7] = biological target: Aldehyde dehydrogenase 1A1 (Homo sapiens) (UniProt P00352); experiment: qHTS for Inhibitors of the Aldehyde Dehydrogenase Family (ALDH1A1) Confirmatory screens (AID 2061316); settings: ALDH inhibition qHTS; series mostly up to 47.3 µM; also: nearly all actives have a fitted effect of over 65% in size; also: potency is read from the fitted curve at half-maximal effect
[8] = biological target: Aldehyde dehydrogenase, mitochondrial (Homo sapiens) (UniProt P05091); experiment: qHTS for Inhibitors of the Aldehyde Dehydrogenase Family (ALDH2) Primary screen (AID 2061308); settings: ALDH2 enzyme inhibition qHTS, 1536-well; series mostly up to 56 µM; also: nearly all actives have a fitted effect of over 55% in size
[9] = biological target: Retinaldehyde dehydrogenase 3 (Homo sapiens) (UniProt P47895); experiment: qHTS for Inhibitors of the Aldehyde Dehydrogenase Family (ALDH1A3) Primary screen (AID 2061315); settings: ALDH inhibition qHTS; series mostly up to 56 µM; also: potency is read from the fitted curve at half-maximal effect
[10] = biological target: Cellular tumor antigen p53 (Homo sapiens) (UniProt P04637); experiment: Primary qHTS for small molecule compounds that upregulate eGFP-tagged delta133p53alpha (in C-terminal) cells. (AID 2060324); settings: NCI-H358 delta133p53alpha-eGFP (C-terminal tag), GFP fluorescence imaging, 24 h; series mostly up to 57.5 µM
Summary of the method: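 NCI-H358 cells pre-induced 24 h with 100 ng/ml doxycycline to express delta133p53alpha-eGFP, then dosed in doxycycline-free medium for 24 h at 37C. Fixed, Hoechst-stained; GFP intensity by laser scanning cytometry, normalized to DMSO wells.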

[11] = biological target: Retinal dehydrogenase 2 (Homo sapiens) (UniProt O94788); experiment: qHTS for Inhibitors of the Aldehyde Dehydrogenase Family (ALDH1A2) Confirmation screens (AID 2061314); settings: ALDH1A2 enzyme inhibition qHTS confirmation; series mostly up to 45.9 µM; also: nearly all actives have a fitted effect of over 65% in size; also: potency is read from the fitted curve at half-maximal effect
[12] = BET inhibitor-based combinations targeting novel dependencies in MECOM-rearranged (r) AML: OCI-AML3 cell line (AID 2202232); settings: CellTiter-Glo luminescence, 48 h; Potency: OCI-AML3 viability; series mostly up to 46 µM; also: nearly all actives have a fitted effect of over 35% in size
Summary of the method: (§1)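 Luminescent ATP readout (CellTiter-Glo) after 48 hr drug exposure gives viability. Curves span 11 concentrations and are normalized to DMSO and empty wells. Activity is reported as area under the curve and its Z-transform within each cell line.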

[13] = BET inhibitor-based combinations targeting novel dependencies in MECOM-rearranged (r) AML: HNT-34 cell line (AID 2202234); settings: HNT-34 AML viability, CellTiter-Glo luminescence, 48 h; series mostly up to 46 µM; also: nearly all actives have a fitted effect of over 35% in size
Summary of the method: (§2)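 Luminescent ATP readout (CellTiter-Glo, 15 min at room temperature) after 48 hr drug exposure gave viability. Dose-response curves, normalized to DMSO and empty-well controls, were summarized as area under the curve and its mean-centred Z-score.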

[14] = BET inhibitor-based combinations targeting novel dependencies in MECOM-rearranged (r) AML: UCSD-AML1 cell line (AID 2202235); settings: UCSD-AML1 AML cells viability, CellTiter-Glo, 48 h; series mostly up to 46 µM; also: nearly all actives have a fitted effect of over 40% in size
Summary of the method: as §2

[15] = BET inhibitor-based combinations targeting novel dependencies in MECOM-rearranged (r) AML: AML-194 cell line (AID 2202237; also: nearly all actives have a fitted effect of over 40% in size); settings: AML-194 (MECOM-r AML) viability, CellTiter-Glo, 48 h; series mostly up to 46 µM
Summary of the method: as §1

[16] = BET inhibitor-based combinations targeting novel dependencies in MECOM-rearranged (r) AML: SET-2 cell line (AID 2202231); settings: SET-2 AML cells viability, CellTiter-Glo luminescence, 48 h; viability: hits give low values, concentration not given here; also: nearly all actives have a fitted effect of over 35% in size
Summary of the method: as §1

[17] = BET inhibitor-based combinations targeting novel dependencies in MECOM-rearranged (r) AML: MV-4-11 cell line (AID 2202233); settings: MV-4-11 AML viability, CellTiter-Glo luminescence, 48 h; series mostly up to 46 µM; also: nearly all actives have a fitted effect of over 45% in size
Summary of the method: as §2

[18] = BET inhibitor-based combinations targeting novel dependencies in MECOM-rearranged (r) AML: AML-191 cell line (AID 2202236; also: nearly all actives have a fitted effect of over 35% in size); settings: AML-191 viability, CellTiter-Glo luminescence, 48 h; series mostly up to 46 µM
Summary of the method: as §1

Structure (SMILES): NC(CCCCCP(=O)(O)O)C(=O)O (stereo unspecified)
- activation [1]: -10.2% (inactive)
- Potency [2]: inactive
- Potency [3]: inactive

Structure (SMILES): COc1ccc(CNC(=O)/C=C/c2ccc3[nH]cc(CCN(C)C)c3c2)cc1
- activation [1]: 13.3% (inactive)
- Potency [2]: inactive
- Potency [3]: inactive

Structure (SMILES): CN(N=O)c1cc(O)ccc1O
- activation [1]: -33.2% (inactive)
- Potency [2]: 0.794 µM (active)
- Potency [4]: inactive
- Potency [5]: 2.25 µM (active)
- Potency [6]: 0.634 µM (active)
- Potency [3]: 0.282 µM (active)
- Potency [7]: 2.25 µM (active)

Structure (SMILES): S=C(NC1CCCCC1)N1CCC(c2cnc[nH]2)CC1
- activation [1]: 5.67% (inactive) and -16.8% (inactive)
- Potency [2]: inactive
- Potency [8]: inactive
- Potency [3]: inactive
- Potency [9]: inactive

Structure (SMILES): C[N+](C)(C)CC#CCN1CCCC1=O
- activation [1]: -31.7% (inactive)
- Potency [10]: inactive
- Potency [3]: inactive

Structure (SMILES): C[N+]1(C)C2CCC1CC(OC(=O)c1c[nH]c3ccccc13)C2 (stereo unspecified)
- activation [1]: -13.4% (inactive)
- Potency [10]: inactive
- Potency [3]: inactive

Structure (SMILES): COC1=C[C@@H]2[C@@H]3Cc4ccc(OC)c(O)c4[C@]2(CCN3C)CC1=O
- activation [1]: 8.33% (inactive)
- Potency [5]: inactive
- Potency [8]: inactive
- Potency [6]: inactive
- Potency [11]: 7.12 µM (active)
- Potency [9]: inactive
- Potency [7]: inactive
- Potency [12]: inactive
- Potency [13]: inactive
- Potency [14]: inactive
- Potency [15]: inactive

Structure (SMILES): COc1ccc(C(=O)N2CCCC2=O)cc1
- activation [1]: 27.7% (inactive) and -18.6% (inactive) and -9.06% (inactive)
- Potency [2]: inactive
- Potency [3]: inactive
- viability [16]: 119% (inactive)
- Potency [17]: inactive
- Potency [13]: inactive
- Potency [14]: inactive
- Potency [18]: inactive
- Potency [15]: inactive

Structure (SMILES): C=CC(C)(C)c1[nH]c2c(CC=C(C)C)cc(CC=C(C)C)cc2c1C[C@@H]1NC(=O)[C@H](C)NC1=O
- activation [1]: 14.3% (inactive)
- Potency [8]: inactive

Structure (SMILES): CS[C@]1(CO)C(=O)N2[C@H]3C(=CC=C[C@@H]3O)C[C@@]2(SC)C(=O)N1C
- activation [1]: -6.11% (inactive)
- Potency [8]: inactive

Structure (SMILES): Cc1[nH]c2ccc(Cl)cc2c1CCN(C)C
- activation [1]: -3.82% (inactive)
- Potency [4]: inactive
- Potency [5]: inactive
- Potency [6]: inactive
- Potency [3]: 10 µM (active)
- Potency [11]: inactive
- Potency [9]: inactive

Structure (SMILES): N#C[C@@H](O[C@@H]1O[C@H](CO[C@@H]2O[C@H](CO)[C@@H](O)[C@H](O)[C@H]2O)[C@@H](O)[C@H](O)[C@H]1O)c1ccccc1
- activation [1]: -19.6% (inactive)
- Potency [8]: inactive

Structure (SMILES): Cc1cc(C(=O)CN2CCCC2)c(C)n1-c1ccc(F)cc1
- activation [1]: 10% (inactive) and -5.25% (inactive)
- Potency [4]: inactive
- Potency [5]: inactive
- Potency [8]: inactive
- Potency [6]: inactive
- Potency [3]: inactive
- Potency [9]: inactive

Structure (SMILES): NCC1(CC(=O)O)CCCCC1
- activation [1]: -0.945% (inactive) and -3.35% (inactive) and 5.99% (inactive)
- Potency [2]: inactive
- Potency [3]: inactive
- Potency [14]: inactive

Structure (SMILES): O=S(=O)(c1ccccc1F)N1CCOc2c(N3CCNCC3)cccc21
- activation [1]: 9.07% (inactive)
- Potency [4]: inactive
- Potency [5]: inactive
- Potency [8]: inactive
- Potency [6]: inactive
- Potency [11]: inactive
- Potency [9]: inactive
- Potency [7]: inactive

Structure (SMILES): COc1ccc2c(C(=O)c3ccc(Cl)cc3)c(C)n(CC(=O)O)c2c1
- activation [1]: -36.8% (inactive)
- Potency [5]: inactive
- Potency [8]: inactive
- Potency [6]: inactive
- Potency [11]: inactive
- Potency [9]: inactive
- Potency [7]: inactive

Structure (SMILES): O=C(OC[C@H]1O[C@@H](Oc2ccc(O)cc2CO)[C@H](O)[C@@H](O)[C@@H]1O)c1ccccc1
- activation [1]: 28.6% (inactive)
- Potency [8]: inactive

Structure (SMILES): N#Cc1ccc(N2CCN(C(=O)COc3ccc4[nH]cc(CCN)c4c3)CC2)cc1
- activation [1]: -4.3% (inactive)
- Potency [4]: inactive
- Potency [8]: inactive
- Potency [3]: inactive
- Potency [7]: inactive

Structure (SMILES): CO[C@@H]1[C@H](O)[C@@H](O[C@@H]2C[C@H]3CC[C@@H]4C(CC[C@]5(C)[C@@H](C6=CC(=O)OC6)CC[C@]45O)[C@@]3(C)[C@H](O)C2)O[C@H](C)[C@@H]1O (stereo partly specified)
- Potency [1]: 1.04 µM (active)
- Potency [4]: inactive
- Potency [5]: inactive
- Potency [8]: inactive
- Potency [6]: inactive
- Potency [11]: inactive
- Potency [9]: inactive
- Potency [7]: inactive

Structure (SMILES): COc1cc2c(cc1O)C1(C)CCC(O)C(C)(C)C1CC2=O (stereo unspecified)
- activation [1]: -4.58% (inactive)
- Potency [8]: inactive

Structure (SMILES): C[C@@]1(C(=O)O)CC[C@]2(C)CC[C@]3(C)C4=CC(=O)c5cc(O)c(O)cc5[C@]4(C)CC[C@@]3(C)[C@@H]2C1
- activation [1]: -19.1% (inactive)
- Potency [4]: inactive
- Potency [5]: inactive
- Potency [8]: inactive
- Potency [11]: inactive
- Potency [9]: 4.47 µM (active)
- Potency [7]: inactive

Structure (SMILES): COC(=O)[C@]12CCCC(C)(C)C1CCc1cc(C(C)C)c(O)c(O)c12 (stereo partly specified)
- activation [1]: -23.7% (inactive)
- Potency [8]: inactive

Structure (SMILES): COc1ccc(CC2C(=O)NC(C)C(=O)N(C)C3Cc4ccc(cc4)Oc4cc(ccc4OC4OC(CO)C(O)C(O)C4O)CC(C(=O)NC(C)C(=O)NC(CCC(=O)O)C(=O)N2C)N(C)C3=O)cc1 (stereo unspecified)
- activation [1]: 5.36% (inactive)
- Potency [8]: inactive
